# Screening data: PubChem, National Center for Advancing Translational Sciences (NCATS)
# Most compounds without a hit are left out; they make up all but 12% or so of the library.
# JMJD2A Tudor: blocks the human JMJD2A Tudor domain | O75164 | AlphaScreen JMJD2A-Tudor / H3K4me3 peptide binding | Potency, µM (highest dose often 114 µM), without a hit: top-dose activity change, negative = inhibition, most hits filed as inhibitors | actives 4.4% (n = 390,000) | AID 504339; note: % is set by controls: 0 for no effect and ±100 for the full control effect; nearly all actives have a fitted effect of over 50% in size
# G9a inh: inhibitors of human histone lysine methyltransferase G9a; Q96KQ7; G9a H3K9 monomethylation, AlphaScreen, 2 h; Potency, µM (titrated, usually from 102 µM), for inactives: top-dose activity, negative = inhibition, most hits filed as inhibitors; actives 8.8% (n = 350,000); AID 504332; note: % is set by controls: 0 for no effect and ±100 for the full control effect; nearly all actives have a fitted effect of over 75% in size
#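 Quantitative HTS format: methyltransferase activity on a biotin-tagged H3K9 peptide is measured by AlphaScreen, using a rabbit anti-monomethyl-H3K9 antibody with streptavidin donor and anti-IgG acceptor beads. Final levels are 20 nM enzyme, 500 nM peptide, 20 uM SAM; 2 h RT.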
# Sfp PPTase inh: blocks B. subtilis Sfp PPTase activity. Potency, µM, inactives show largest response in the series, negative = inhibition, usual class: inhibitors. actives 3.5% (n = 310,000). Biochemical Sfp PPTase activity, qHTS;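 note: the enzyme is Sfp with the accession as filed and its product quenches rhodamine fluorescence; 0% = enzyme reaction without inhibitor and -100% = no enzyme wells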
#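 After 15 min at room temperature with compound, 15 nM Sfp received 5 uM rhodamine-CoA plus 12.5 uM BHQ-2-ybbR (50 mM Hepes pH 7.6, 10 mM MgCl2). Rate came from the fluorescence difference over 30 min, ex 525/em 598 nm.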
# TDP1 block: inhibitors of human tyrosyl-DNA phosphodiesterase TDP1; recombinant TDP1, AlphaScreen DNA substrate cleavage; Potency, µM (doses to about 130 µM), for inactives: at the highest dose activity change, negative = inhibition, usual class: inhibitors; actives 0.28% (n = 350,000); Q9NUW8; note: % is set by controls: 0 for no effect and ±100 for the full control effect; nearly all actives have a fitted effect of over 40% in size
# Target sequence (Q9NUW8 whole entry, looked up): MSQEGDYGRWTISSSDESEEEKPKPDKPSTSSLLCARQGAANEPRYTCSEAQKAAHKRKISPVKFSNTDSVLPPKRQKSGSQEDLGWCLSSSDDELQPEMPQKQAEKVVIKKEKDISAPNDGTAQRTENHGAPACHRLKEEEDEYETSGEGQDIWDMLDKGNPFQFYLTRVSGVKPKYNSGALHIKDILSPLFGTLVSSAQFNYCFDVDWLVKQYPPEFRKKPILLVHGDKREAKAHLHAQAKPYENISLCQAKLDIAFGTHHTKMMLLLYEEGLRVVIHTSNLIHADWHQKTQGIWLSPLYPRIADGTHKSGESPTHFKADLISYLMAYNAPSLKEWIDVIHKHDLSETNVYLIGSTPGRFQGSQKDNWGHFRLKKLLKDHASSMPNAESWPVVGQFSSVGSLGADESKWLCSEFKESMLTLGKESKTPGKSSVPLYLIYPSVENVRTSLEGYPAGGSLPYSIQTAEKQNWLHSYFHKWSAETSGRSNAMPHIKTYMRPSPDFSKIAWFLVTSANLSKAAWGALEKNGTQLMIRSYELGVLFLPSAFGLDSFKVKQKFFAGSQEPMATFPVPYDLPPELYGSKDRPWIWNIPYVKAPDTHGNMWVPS
#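 Here, a 5' biotin and 3' phosphotyrosine-FITC DNA oligonucleotide reports Tdp1 activity: intact substrate bridges AlphaScreen beads, while cleavage leaves a 3' phosphate and drops signal. All incubations at room temperature.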
# HP1b chromo inh: blocks HP1-beta chromodomain binding to methylated histone tails; AlphaScreen HP1-beta / biotin-H3K9me3 peptide binding; AID 540317; Potency, µM (titrated, usually from 114 µM), for the others: at the top dose activity change, negative = inhibition, usual class: inhibitors; P83916; actives 0.56% (n = 390,000); note: nearly all actives have a fitted effect of over 70% in size
#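 AlphaScreen: HP1-beta (50 nM) preformed 30 min with biotin-H3(1-18)K9me3 peptide (50 nM) in PBS pH 7.4, 0.01% Tween-20. Compound added for 30 min at RT, then streptavidin donor/nickel chelate acceptor beads (10 ug/mL) for 30 min.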
# BAZ2B inh: BAZ2B (human) inhibition. Q9UIF8. actives 4.4% (n = 360,000). Potency, µM (titrated, usually from 114 µM), inactives show at the top dose activity change, negative = inhibition, hits mostly inhibitors. AlphaScreen BAZ2B-H3K14Ac peptide displacement; note: % is set by controls: 0 for no effect and ±100 for the full control effect; nearly all actives have a fitted effect of over 60% in size
#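 BAZ2B 50 nM plus b-H3(5-23)K14Ac 50 nM, PBS pH 7.4/0.01% Tween-20, 30 min RT; compound added (max 110 uM), 30 min RT; streptavidin donor/Ni-chelate acceptor beads 10 ug/mL final, 20 min dark; AlphaScreen read.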
# Active calls of the source: *; ? = inconclusive; · = not tested or not shown; [ ] = another dose, or the depositor's remark. Calls come from the whole dose curve; as a rule, active = well fitted curve in the direction sought with a large enough effect; inconclusive = small, poorly fitted or top-dose-only effect, or another doubt; inactive = no such curve, though single readings can be large; an effect the other way counts as inactive or inconclusive. Potency is the fitted concentration of half-maximal effect.
SMILES,JMJD2A Tudor,G9a inh,Sfp PPTase inh,TDP1 block,HP1b chromo inh,BAZ2B inh
CC1CN(CC(O)COC(c2ccccc2)c2ccccc2)CC(C)O1 (stereo not given),0.89µM*,35µM*,?,-1%,?,56µM*
COc1ccc(C(=O)CCN2CCN(c3ccccc3F)CC2)cc1,-4%[11.4 µM],?,50µM*,5%,51%,-33%
O=c1c2c3c(sc2[nH]c(=S)n1Cc1ccco1)CCC3,-16%[11.4 µM],14µM*,50µM*,?,2%,45µM*
CCOc1ccc(S(=O)(=O)n2nc(C)cc2C)cc1,-14%,23%,11%,1%,39%,-2%
CN(C)S(=O)(=O)c1cc(NC(=O)COC(=O)/C=C/c2ccco2)ccc1Cl,56µM*,?,?,-1%,?,?
Cc1cc(=O)oc2c(C)c(OCC(=O)N3CCN(c4cccc(Cl)c4)CC3)ccc12,-9%,3%,4%,1%,9%[57 µM],-11%[57.1 µM]
COc1cc(Cl)c(C)cc1NC(=O)CSc1sc2c(O)cc(=O)[nH]c2c1C#N,56µM*,?,?,-4%,1%,40µM*
CCn1c(CSc2nnc(C)n2-c2ccccc2)nc2cc(S(=O)(=O)N(C)C)ccc21,-8%,-4%[59 µM],-8%,2%,23%,19%
CN1CCN(CCCN2c3ccccc3Sc3ccccc32)CC1,·,28µM*,-10%,9%,·,·
COc1ccc(Cl)cc1S(=O)(=O)N1CCCC(C(=O)NCc2ccncc2)C1 (stereo not given),-9%,27%,7%,2%,21%,8%
O=C(Nn1cc(C(=O)Nc2ccccc2F)c2ccccc2c1=O)c1cnccn1,28µM*,-18%,7%,-2%,23%,28µM*
Cc1ccc2c(CNCc3ccc(C)o3)c(C(=O)O)n(Cc3ccc(F)cc3)c2c1,?,?,·,0%,-5%,50µM*
Cc1ncc(CN2CCCC(C(=O)Nc3ccc(-c4ccco4)cc3)C2)n1C (stereo not given),-18%,41%,13%,4%,?,-17%
COc1cc(N)c(C(=O)c2nccc3cc(OC)c(OC)cc23)cc1OC,-35%,·,15%,·,1%,-12%
CCOC(=O)c1csc(NC(=O)CCSc2ccccc2)n1,-12%,8%,14%,2%,78%,3%
Cc1ccc(N2C(=O)c3ccccc3C2C(=O)c2ccc(C)c(C)c2O)cc1 (stereo not given),50µM*,·,?,8%,?,-13%
O=C(OCCN1CCCCC1)c1c[nH]c2ccccc12,-16%,-42%[59 µM],10%,9%[56.1 µM],21%,4%
O=C(O)Cc1ccc(NC(=O)c2ccc3c(c2)C(=O)N(Cc2ccco2)C3=O)cc1,35µM*,?,6%,3%,-29%,-12%
CS(=O)(=O)c1ccc(C(=O)N(Cc2ccccc2)c2ccccc2)cc1,-21%,45µM*,5%,1%,4%,-3%
COc1ccc(C(C(=O)NC2CCCC2)N(CCO)C(=O)Cn2nnc(-c3ccc(C)o3)n2)cc1OC (stereo not given),-17%,28µM*,-1%,·,3%,-3%
CCOC(=O)C#CC(CCc1ccccc1)OS(N)(=O)=O (stereo not given),-2%,?,12%,·,77%,-6%
N#CC1=C(N)n2c(s/c(=C\c3ccco3)c2=O)=C(C#N)C1c1ccco1 (stereo not given),56µM*,?,-86%,?,79µM*,?
CCOC(=O)N1CCN(S(=O)(=O)c2ccc(C(=O)NNc3nc4c(C)cccc4s3)cc2)CC1,?,35µM*,?,11%,-4%,?
C/C(=C\c1ccccc1)C(=O)NCCCn1ccnc1,-8%,0%,20%,3%,25%,-18%
CCOC(=O)c1sc(=S)n(CC)c1NC(=O)c1ccccc1,-2%,-42%,23%,0%,16%,-3%
CCC(NC(=O)C1CCCO1)c1ccccc1 (stereo not given),-6%,·,17%,2.2µM*,30%,2%
